The values below come from PMC7862700, “An all-to-all approach to the identification of sequence-specific readers for epigenetic DNA modifications on cytosine”.

Common to all, as to assay: DAPPL (digital affinity profiling via proximity ligation, sequencing); 10 mM Tris-HCl pH 7.5, 50 mM NaCl, 1 mM DTT, 4% glycerol, room temperature, 30 min; GST-TFs on glutathione beads, 16-mer random dsDNA library, 0.1% formaldehyde crosslink after washing; high values mean tight binding
The target in one assay is T1, FEV (Homo sapiens, UniProt Q99581 1-238).
T1 sequence: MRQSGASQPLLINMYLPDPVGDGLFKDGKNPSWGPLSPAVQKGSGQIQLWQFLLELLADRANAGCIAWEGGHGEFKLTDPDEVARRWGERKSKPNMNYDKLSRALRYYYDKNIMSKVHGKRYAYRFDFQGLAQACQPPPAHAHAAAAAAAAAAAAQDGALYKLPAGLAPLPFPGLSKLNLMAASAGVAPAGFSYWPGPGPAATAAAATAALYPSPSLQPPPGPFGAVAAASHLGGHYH
Conditions: protein: recombinant; tags: N-terminal GST; dsDNA, one strand shown. In short, it runs like this: (§1)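 Human transcription factors were made in yeast as GST fusions, captured on glutathione beads and barcoded with DNA. With a tag-only sample included, the pool was incubated with 200 nmole of a random double-stranded 16-mer DNA library in Tris/NaCl/DTT/glycerol buffer at room temperature for 30 min, then crosslinked with 0.1% formaldehyde after washing, ligated by proximity, amplified and sequenced. For binding signal, each hexamer's read frequency for a factor is divided by its frequency for the tag-only sample.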

The target in the next assay is ETV5 (Homo sapiens, UniProt P41161 1-510). Conditions: protein: recombinant; tags: N-terminal GST; dsDNA, one strand shown. A digest of the protocol:
as §1

In a further assay the target is HSF1 (Homo sapiens, UniProt Q00613 1-529). The following applies: protein: recombinant; tags: N-terminal GST; chain copies: 3; dsDNA, one strand shown. A digest of the protocol:
as §1

For another assay, the target named is T2, SPIC (Homo sapiens, UniProt Q8N5J4 1-248).
T2 sequence: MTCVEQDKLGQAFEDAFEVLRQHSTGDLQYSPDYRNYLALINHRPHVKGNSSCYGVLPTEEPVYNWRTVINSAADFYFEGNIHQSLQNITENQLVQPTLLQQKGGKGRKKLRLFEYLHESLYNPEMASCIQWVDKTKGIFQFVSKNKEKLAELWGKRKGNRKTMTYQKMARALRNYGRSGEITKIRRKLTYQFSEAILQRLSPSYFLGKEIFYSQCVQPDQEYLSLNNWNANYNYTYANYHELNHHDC
The following applies: protein: recombinant; tags: N-terminal GST; dsDNA, one strand shown. A digest of the protocol: as §1

In a further assay the target is ELF4 (Homo sapiens, UniProt Q99607 1-663). The following applies: protein: recombinant; tags: N-terminal GST; dsDNA, one strand shown. In short, it runs like this:
as §1

In a further assay the target is T3, ELK4 (Homo sapiens, UniProt P28324-2 1-405).
T3 sequence: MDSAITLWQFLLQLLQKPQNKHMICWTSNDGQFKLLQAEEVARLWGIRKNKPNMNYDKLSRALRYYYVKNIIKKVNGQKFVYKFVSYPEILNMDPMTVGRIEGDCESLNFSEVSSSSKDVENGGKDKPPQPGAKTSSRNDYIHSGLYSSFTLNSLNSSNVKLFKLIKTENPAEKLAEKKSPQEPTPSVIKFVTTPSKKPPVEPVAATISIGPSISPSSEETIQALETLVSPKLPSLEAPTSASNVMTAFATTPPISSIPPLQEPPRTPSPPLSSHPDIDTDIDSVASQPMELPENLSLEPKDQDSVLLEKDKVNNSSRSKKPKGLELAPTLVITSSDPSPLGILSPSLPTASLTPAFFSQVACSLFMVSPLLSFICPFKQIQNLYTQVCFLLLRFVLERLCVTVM
Conditions: protein: recombinant; tags: N-terminal GST; dsDNA, one strand shown. A digest of the protocol:
as §1

Another assay has as its target T4, ETV2 (Homo sapiens, UniProt O00321 1-342).
T4 sequence: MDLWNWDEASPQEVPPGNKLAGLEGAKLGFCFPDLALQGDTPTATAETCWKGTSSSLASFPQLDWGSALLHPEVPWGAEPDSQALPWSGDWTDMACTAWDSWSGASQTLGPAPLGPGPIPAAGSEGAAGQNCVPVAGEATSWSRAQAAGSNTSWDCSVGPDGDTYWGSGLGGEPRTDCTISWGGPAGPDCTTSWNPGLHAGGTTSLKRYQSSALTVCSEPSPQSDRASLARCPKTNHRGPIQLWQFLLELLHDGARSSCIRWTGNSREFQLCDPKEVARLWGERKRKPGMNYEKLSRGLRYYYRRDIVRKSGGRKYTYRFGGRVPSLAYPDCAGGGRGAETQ
The following applies: protein: recombinant; tags: N-terminal GST; dsDNA, one strand shown. A digest of the protocol: as §1

The target of another assay is T5, ELF3 (Homo sapiens, UniProt P78545 1-371).
T5 sequence: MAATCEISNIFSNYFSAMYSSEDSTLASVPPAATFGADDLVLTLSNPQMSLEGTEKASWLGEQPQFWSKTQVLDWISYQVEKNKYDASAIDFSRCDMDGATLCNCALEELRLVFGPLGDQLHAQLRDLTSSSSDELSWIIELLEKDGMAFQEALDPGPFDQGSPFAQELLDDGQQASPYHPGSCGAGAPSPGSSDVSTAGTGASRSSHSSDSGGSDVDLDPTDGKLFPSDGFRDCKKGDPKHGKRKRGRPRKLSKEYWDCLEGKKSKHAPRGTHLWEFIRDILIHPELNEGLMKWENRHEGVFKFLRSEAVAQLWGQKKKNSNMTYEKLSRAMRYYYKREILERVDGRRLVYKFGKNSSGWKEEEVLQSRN
The following applies: protein: recombinant; tags: N-terminal GST; dsDNA, one strand shown. A digest of the protocol:
as §1

In another assay the target is CRX (Homo sapiens, UniProt O43186 1-299). The following applies: protein: recombinant; tags: N-terminal GST; dsDNA, one strand shown. A digest of the protocol: as §1
The target in the next assay is ETV1 (Homo sapiens, UniProt P50549 1-477). The following applies: protein: recombinant; tags: N-terminal GST; dsDNA, one strand shown. In short, it runs like this: as §1
The next assay has as its target T6, ERF (Homo sapiens, UniProt P50548 1-548).
T6 sequence: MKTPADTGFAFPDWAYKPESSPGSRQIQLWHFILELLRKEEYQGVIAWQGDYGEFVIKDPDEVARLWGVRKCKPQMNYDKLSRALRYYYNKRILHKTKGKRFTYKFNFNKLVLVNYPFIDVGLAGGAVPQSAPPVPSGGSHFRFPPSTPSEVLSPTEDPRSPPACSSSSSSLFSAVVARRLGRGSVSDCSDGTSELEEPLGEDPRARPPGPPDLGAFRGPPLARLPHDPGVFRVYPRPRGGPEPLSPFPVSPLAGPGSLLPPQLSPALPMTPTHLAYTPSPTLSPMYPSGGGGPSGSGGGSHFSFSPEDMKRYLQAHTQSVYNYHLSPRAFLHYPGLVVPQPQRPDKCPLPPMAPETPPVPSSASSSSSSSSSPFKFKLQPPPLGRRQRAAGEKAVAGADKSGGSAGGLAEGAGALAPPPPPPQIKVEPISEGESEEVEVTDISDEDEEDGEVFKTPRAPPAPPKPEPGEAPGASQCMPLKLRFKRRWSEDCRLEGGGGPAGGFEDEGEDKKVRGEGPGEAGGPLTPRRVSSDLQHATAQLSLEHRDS
The following applies: protein: recombinant; tags: N-terminal GST; dsDNA, one strand shown. In short, it runs like this: as §1

Another assay deals with T7, ETV3L (Homo sapiens, UniProt Q6ZN32 1-361).
T7 sequence: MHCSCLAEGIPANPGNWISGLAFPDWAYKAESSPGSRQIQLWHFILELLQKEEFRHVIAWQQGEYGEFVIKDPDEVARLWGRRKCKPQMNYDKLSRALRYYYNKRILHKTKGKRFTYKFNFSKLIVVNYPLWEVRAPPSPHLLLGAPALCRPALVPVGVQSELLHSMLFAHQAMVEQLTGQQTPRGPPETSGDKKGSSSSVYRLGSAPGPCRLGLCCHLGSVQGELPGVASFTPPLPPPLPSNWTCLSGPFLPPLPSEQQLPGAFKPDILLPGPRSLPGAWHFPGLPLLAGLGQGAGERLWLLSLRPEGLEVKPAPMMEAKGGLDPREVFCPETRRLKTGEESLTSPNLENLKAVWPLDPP
Conditions: protein: recombinant; tags: N-terminal GST; dsDNA, one strand shown. In short, it runs like this:
as §1

Another assay concerns the target T8, ETS2 (Homo sapiens, UniProt P15036 1-469).
T8 sequence: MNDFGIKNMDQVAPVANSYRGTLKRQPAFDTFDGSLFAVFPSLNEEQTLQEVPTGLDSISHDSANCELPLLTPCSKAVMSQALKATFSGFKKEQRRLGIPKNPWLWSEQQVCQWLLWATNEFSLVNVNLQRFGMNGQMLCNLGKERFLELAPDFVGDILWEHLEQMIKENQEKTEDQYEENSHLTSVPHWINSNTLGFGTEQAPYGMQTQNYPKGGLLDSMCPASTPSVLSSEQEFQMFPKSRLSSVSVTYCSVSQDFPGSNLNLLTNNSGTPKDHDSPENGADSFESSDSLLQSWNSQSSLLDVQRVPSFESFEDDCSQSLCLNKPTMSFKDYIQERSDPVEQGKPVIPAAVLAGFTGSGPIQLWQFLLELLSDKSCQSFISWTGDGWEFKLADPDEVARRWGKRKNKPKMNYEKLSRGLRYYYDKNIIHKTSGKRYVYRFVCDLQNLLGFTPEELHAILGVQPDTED
Conditions: protein: recombinant; tags: N-terminal GST; dsDNA, one strand shown. In short, it runs like this: as §1

The target of a further assay is T9, SPDEF (Homo sapiens, UniProt O95238 1-335).
T9 sequence: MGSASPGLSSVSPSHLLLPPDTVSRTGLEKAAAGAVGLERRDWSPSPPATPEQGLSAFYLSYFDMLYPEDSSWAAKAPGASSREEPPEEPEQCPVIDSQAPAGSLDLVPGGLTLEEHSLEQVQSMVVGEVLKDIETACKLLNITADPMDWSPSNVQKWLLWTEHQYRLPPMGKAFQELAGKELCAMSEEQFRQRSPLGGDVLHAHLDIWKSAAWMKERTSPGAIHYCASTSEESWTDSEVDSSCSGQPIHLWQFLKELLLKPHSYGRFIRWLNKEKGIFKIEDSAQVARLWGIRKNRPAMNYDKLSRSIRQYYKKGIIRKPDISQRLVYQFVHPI
Conditions: protein: recombinant; tags: N-terminal GST; dsDNA, one strand shown. A digest of the protocol:
as §1

The target in the next assay is T10, ETV7 (Homo sapiens, UniProt Q9Y603 1-341).
T10 sequence: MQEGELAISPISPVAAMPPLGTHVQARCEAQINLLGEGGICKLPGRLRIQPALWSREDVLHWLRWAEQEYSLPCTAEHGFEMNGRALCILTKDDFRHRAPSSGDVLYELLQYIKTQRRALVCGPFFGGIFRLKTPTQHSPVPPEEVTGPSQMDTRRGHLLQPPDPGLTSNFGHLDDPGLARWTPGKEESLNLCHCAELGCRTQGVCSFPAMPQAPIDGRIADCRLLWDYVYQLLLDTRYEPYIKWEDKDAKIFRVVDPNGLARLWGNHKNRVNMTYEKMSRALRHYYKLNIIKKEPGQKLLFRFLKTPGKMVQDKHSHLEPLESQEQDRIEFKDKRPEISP
The following applies: protein: recombinant; tags: N-terminal GST; dsDNA, one strand shown. A digest of the protocol:
as §1

For a further assay, the target named is T11, ELF5 (Homo sapiens, UniProt Q9UKW6-2 1-255).
T11 sequence: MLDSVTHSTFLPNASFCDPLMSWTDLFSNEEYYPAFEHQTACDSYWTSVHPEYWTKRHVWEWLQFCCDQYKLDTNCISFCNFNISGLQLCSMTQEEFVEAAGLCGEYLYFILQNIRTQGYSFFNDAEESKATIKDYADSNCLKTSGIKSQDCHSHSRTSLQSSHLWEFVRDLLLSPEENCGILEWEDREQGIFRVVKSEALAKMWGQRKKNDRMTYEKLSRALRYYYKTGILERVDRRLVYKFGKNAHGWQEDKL
Conditions: protein: recombinant; tags: N-terminal GST; dsDNA, one strand shown. A digest of the protocol:
as §1

The next assay has as its target T12, ETV3 (Homo sapiens, UniProt P41162-2 1-143).
T12 sequence: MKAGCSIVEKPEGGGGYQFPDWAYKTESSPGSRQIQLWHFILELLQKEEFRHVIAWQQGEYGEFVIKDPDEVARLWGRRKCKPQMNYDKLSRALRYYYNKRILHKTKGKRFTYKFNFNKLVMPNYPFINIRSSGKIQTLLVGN
The following applies: protein: recombinant; tags: N-terminal GST; dsDNA, one strand shown. A digest of the protocol: as §1

Another assay has as its target ETV6 (Homo sapiens, UniProt P41212 1-452). Conditions: protein: recombinant; tags: N-terminal GST; dsDNA, one strand shown. In short, it runs like this:
as §1

Sequence of ETV5 (P41161 whole entry): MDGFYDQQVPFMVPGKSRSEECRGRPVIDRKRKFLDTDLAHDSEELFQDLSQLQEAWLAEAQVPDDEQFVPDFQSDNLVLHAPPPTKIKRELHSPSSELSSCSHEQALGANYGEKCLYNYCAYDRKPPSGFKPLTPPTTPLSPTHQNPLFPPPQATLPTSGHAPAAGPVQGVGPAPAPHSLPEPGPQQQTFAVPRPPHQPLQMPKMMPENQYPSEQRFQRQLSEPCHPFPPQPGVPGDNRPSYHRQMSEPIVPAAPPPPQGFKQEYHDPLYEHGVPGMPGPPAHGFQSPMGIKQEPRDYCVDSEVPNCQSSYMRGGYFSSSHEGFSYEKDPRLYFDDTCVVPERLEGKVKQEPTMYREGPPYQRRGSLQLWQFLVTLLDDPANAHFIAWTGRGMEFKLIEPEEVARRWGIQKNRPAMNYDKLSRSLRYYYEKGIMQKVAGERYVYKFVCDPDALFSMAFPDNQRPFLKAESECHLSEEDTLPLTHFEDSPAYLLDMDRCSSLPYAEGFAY
Sequence of HSF1 (Q00613 whole entry): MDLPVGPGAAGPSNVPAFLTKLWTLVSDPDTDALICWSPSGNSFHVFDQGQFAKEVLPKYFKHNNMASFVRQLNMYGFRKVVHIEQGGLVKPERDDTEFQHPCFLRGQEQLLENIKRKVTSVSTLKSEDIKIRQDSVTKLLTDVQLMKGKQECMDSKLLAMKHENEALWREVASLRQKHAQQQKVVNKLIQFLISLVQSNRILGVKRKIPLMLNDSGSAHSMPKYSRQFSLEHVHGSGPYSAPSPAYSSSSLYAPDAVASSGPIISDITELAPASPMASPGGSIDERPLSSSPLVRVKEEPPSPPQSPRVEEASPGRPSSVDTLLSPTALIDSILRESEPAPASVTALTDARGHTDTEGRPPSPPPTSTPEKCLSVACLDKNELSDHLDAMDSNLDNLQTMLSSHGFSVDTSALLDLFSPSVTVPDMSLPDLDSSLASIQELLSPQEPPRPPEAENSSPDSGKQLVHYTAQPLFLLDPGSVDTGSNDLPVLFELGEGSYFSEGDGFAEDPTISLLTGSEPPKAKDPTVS
Sequence of ETV6 (P41212 whole entry): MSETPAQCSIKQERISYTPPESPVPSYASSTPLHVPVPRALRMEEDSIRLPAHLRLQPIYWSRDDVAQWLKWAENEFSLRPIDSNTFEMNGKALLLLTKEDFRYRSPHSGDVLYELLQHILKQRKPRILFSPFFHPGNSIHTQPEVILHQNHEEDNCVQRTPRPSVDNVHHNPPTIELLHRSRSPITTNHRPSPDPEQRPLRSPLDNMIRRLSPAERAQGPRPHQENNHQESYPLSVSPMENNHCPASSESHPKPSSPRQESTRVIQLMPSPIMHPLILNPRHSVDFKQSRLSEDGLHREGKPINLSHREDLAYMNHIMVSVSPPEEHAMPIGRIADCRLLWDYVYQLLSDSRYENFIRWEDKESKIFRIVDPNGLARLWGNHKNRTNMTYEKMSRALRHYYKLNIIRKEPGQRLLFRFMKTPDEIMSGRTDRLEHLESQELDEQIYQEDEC
Sequence of CRX (O43186 whole entry): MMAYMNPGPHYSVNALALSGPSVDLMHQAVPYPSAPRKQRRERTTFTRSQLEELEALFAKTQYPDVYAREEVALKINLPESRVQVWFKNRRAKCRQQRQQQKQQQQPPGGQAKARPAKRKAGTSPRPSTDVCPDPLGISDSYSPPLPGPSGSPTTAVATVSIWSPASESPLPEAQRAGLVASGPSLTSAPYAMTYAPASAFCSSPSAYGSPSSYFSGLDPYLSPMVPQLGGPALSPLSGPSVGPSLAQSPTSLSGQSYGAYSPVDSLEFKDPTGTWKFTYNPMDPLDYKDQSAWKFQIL
Sequence of ETV1 (P50549 whole entry): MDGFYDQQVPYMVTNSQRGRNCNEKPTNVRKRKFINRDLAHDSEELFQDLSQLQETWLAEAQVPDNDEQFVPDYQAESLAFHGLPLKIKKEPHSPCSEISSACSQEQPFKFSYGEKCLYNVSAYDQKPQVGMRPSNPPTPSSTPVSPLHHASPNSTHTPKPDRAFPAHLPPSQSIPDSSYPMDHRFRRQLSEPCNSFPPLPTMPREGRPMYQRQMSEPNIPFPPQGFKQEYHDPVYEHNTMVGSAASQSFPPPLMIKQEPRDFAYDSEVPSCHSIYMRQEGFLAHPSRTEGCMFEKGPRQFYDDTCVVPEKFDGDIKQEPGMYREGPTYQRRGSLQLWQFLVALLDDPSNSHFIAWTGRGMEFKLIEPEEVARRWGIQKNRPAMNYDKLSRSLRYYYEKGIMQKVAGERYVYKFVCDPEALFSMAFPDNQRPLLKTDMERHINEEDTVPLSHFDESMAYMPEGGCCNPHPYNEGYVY
Sequence of ELF4 (Q99607 whole entry): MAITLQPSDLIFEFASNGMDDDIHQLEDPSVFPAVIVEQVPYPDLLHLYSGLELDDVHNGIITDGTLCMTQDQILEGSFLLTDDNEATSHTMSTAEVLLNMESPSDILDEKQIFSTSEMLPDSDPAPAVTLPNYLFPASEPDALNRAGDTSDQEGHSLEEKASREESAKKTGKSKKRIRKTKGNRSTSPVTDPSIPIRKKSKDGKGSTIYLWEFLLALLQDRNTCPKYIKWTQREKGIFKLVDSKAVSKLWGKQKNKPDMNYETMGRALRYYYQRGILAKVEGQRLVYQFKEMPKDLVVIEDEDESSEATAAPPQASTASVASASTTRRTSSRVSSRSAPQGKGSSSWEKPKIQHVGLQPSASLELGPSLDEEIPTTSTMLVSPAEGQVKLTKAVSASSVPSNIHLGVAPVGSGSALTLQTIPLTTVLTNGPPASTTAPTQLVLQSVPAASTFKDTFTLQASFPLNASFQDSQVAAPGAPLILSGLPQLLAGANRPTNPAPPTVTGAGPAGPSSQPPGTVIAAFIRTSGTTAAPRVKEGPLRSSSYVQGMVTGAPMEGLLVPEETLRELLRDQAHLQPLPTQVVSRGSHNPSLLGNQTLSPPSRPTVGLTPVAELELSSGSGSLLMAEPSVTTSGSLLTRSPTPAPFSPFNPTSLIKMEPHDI

TATAGG: the binding signal with FEV was 1.15 fold enrichment (6-mer frequency, TF over GST control); with ETV5, 1.24 fold enrichment (6-mer frequency, TF over GST control); with HSF1, 1.2 fold enrichment (6-mer frequency, TF over GST control); with SPIC, 1.34 fold enrichment (6-mer frequency, TF over GST control); with ELF4, 1.05 fold enrichment (6-mer frequency, TF over GST control); with ELK4, 1.14 fold enrichment (6-mer frequency, TF over GST control). The binding signal is 1.26 fold enrichment (6-mer frequency, TF over GST control) with ETV2; 1.19 fold enrichment (6-mer frequency, TF over GST control) with ELF3; 1.42 fold enrichment (6-mer frequency, TF over GST control) with CRX; 1.13 fold enrichment (6-mer frequency, TF over GST control) in the assay with ETV1; 1.18 fold enrichment (6-mer frequency, TF over GST control) in the assay with ERF; 1.14 fold enrichment (6-mer frequency, TF over GST control) in the assay with ETV3L. Besides, the binding signal with ETS2 was 1.13 fold enrichment (6-mer frequency, TF over GST control); with SPDEF it was 1.19 fold enrichment (6-mer frequency, TF over GST control); with ETV7, 1.22 fold enrichment (6-mer frequency, TF over GST control); in the assay with ELF5, 1.23 fold enrichment (6-mer frequency, TF over GST control); with ETV3, 1.17 fold enrichment (6-mer frequency, TF over GST control); with ETV6, 1.11 fold enrichment (6-mer frequency, TF over GST control).
